# Measurements: the supplement of paper PMC6607015
# Counter-ions that a name gives are not always drawn.
# What was measured:
# Conditions in all cases: compound concentration in added solution (µM; 5 µl added to 20 µl cells): 10; 18 h
# [1] = test system: A431; experiment: LBPA endosome anti-LBPA integrated intensity (sum per cell), Z-score; higher = more LBPA staining
# Outline: (§1)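 HeLa MZ or A431 cells (3,500/well in 20 µl) were seeded onto 5 µl of 10 µM compound solution in duplicate 384-well imaging plates, incubated 18 h, then fixed in 4% PFA. Cells were stained with 6C4 anti-LBPA antibody, filipin, propidium iodide and CellTracker green, and four 20× images were taken per well. MetaXpress segmentation gave per-cell integrated LBPA or filipin intensity, either whole-cell or within LBPA endosomes. Values are Z-scores normalised in AcuityXpress.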
# [2] = test system: HeLa MZ; experiment: as above
# Outline: as §1
# [3] = test system: A431; experiment: whole-cell filipin (free cholesterol) integrated intensity, Z-score; higher = more cholesterol staining
# Outline: as §1
# [4] = test system: HeLa MZ; experiment: as above
# Outline: as §1
# [5] = test system: A431; experiment: filipin (cholesterol) integrated intensity within LBPA endosomes, Z-score; higher = more cholesterol in LBPA endosomes
# Outline: as §1
# [6] = test system: HeLa MZ; experiment: as above
# Outline: as §1
Structure (SMILES),LBPA endosome anti-LBPA integrated intensity (z-score) [1],LBPA endosome anti-LBPA integrated intensity (z-score) [2],whole-cell filipin (z-score) [3],whole-cell filipin (z-score) [4],filipin (z-score) [5],filipin (z-score) [6]
Cc1cn([C@H]2C=C[C@@H](CO)O2)c(=O)[nH]c1=O [Stavudine],-0.301,0.24,0.0526,0.186,-0.48,-0.475
COC(=O)CCc1ccc(OCC(O)CNC(C)C)cc1 (centres undefined) [Esmolol hydrochloride],-0.258,-0.524,-0.179,0.319,-0.36,-0.273
CO/N=C(\C(=O)N[C@@H]1C(=O)N2C(C(=O)O)=C(COC(C)=O)CS[C@H]12)c1csc(N)n1 [Cefotaxime sodium salt],-0.36,-0.201,-0.822,-0.63,-0.554,-0.583
CC(C)(C)NC[C@H](O)COc1nsnc1N1CCOCC1 [Timolol maleate salt],-0.399,-0.336,-0.605,-0.359,-0.435,-0.395
CO[C@H]1C[C@H](O[C@H]2[C@H](C)[C@@H](O[C@@H]3O[C@H](C)C[C@H](N(C)C)[C@H]3OC(C)=O)[C@@H](C)C[C@@]3(CO3)C(=O)[C@H](C)[C@@H](OC(C)=O)[C@@H](C)[C@@H](C)OC(=O)[C@@H]2C)O[C@@H](C)[C@@H]1OC(C)=O [Troleandomycin],-0.105,0.938,-0.701,-0.492,-0.249,-0.17
CN(C)CCC=C1c2ccccc2C=Cc2ccccc21 [Cyclobenzaprine hydrochloride],2.59,2.51,1.71,0.233,2.57,2.22
"CN(Cc1cnc2nc(N)nc(N)c2n1)c1ccc(C(=O)N[C@@H](CCC(=O)O)C(=O)O)cc1 (racemic) [Amethopterin (R,S)]",-0.376,2.61,0.379,2.03,-0.749,-0.934
CC(C)NC[C@@H](O)COc1cccc2ccccc12 [(R)-Propranolol hydrochloride],0.16,1.45,0.468,-0.0727,0.133,0.265
O=C(O)c1cn(C2CC2)c2cc(N3CCNCC3)c(F)cc2c1=O [Ciprofloxacin hydrochloride hydrate],-0.633,-0.847,-0.925,-0.971,-0.579,-0.519
Cn1cnc([N+](=O)[O-])c1Sc1ncnc2[nH]cnc12 [Azathioprine],-0.583,-0.922,-0.805,-1.15,-0.521,-0.677
O=C1CC2(CCCC2)CC(=O)N1CCCCN1CCN(c2ncccn2)CC1 [Buspirone hydrochloride],-0.302,-0.586,0.536,0.427,-0.00788,0.293
C[n+]1ccccc1/C=N/O [Pralidoxime chloride],-0.559,-0.678,-0.432,-0.212,-0.503,-0.574
C[C@@](Cc1ccc(O)c(O)c1)(NN)C(=O)O [Carbidopa],-0.613,-0.537,-0.771,-0.705,-0.551,-0.634
CNCCC=C1c2ccccc2CCc2ccccc21 [Nortriptyline hydrochloride],3.79,1.4,1.95,1.82,3.53,3.69
COc1ccc2cc(CCC(C)=O)ccc2c1 [Nabumetone],-0.302,0.891,-0.304,0.488,-0.495,-0.175
CC(=O)N1CCN(c2ccc(OCC3COC(Cn4ccnc4)(c4ccc(Cl)cc4Cl)O3)cc2)CC1 (centres undefined) [Ketoconazole],1.81,1.94,3.72,3.7,3.52,4.06
c1ccc2c(CC3=NCCN3)cccc2c1 [Naphazoline hydrochloride],-0.505,0.993,-0.75,0.085,-0.523,0.0798
CC(C)(C(=O)c1cccnc1)c1cccnc1 [Metyrapone],-0.435,-0.575,-0.128,-0.599,-0.359,-0.375
Cc1c(-c2ccccc2)oc2c(C(=O)OCCN3CCCCC3)cccc2c1=O [Flavoxate hydrochloride],-0.643,-0.619,-0.892,-0.899,-0.515,-0.534
CC[C@@H](CO)NCCN[C@@H](CC)CO [Ethambutol dihydrochloride],-0.297,-0.0372,-0.506,-0.399,-0.429,-0.483
O=C(OCC(O)CO)c1ccccc1Nc1ccnc2cc(Cl)ccc12 (centres undefined) [Glafenine hydrochloride],0.592,1.9,-1,-1.18,-0.297,0.0497
O=C(O)COC(=O)Cc1ccccc1Nc1c(Cl)cccc1Cl [Aceclofenac],-0.449,-0.174,-0.423,-0.27,-0.383,-0.402
O=C(CCNNC(=O)c1ccncc1)NCc1ccccc1 [Nialamide],-0.371,0.29,-0.078,-0.132,-0.403,-0.566
CC(=O)Nc1ccc(OCC(O)CNC(C)C)cc1 (centres undefined) [Practolol],-0.578,-0.861,-0.908,-0.531,-0.573,-0.506
CC(=O)Nc1ccc(O)cc1 [Acetaminophen],-0.388,0.0073,-0.156,-0.518,-0.48,-0.412

Structure (SMILES),LBPA endosome anti-LBPA integrated intensity (z-score) [1],LBPA endosome anti-LBPA integrated intensity (z-score) [2],whole-cell filipin (z-score) [3],whole-cell filipin (z-score) [4],filipin (z-score) [5],filipin (z-score) [6]
CCN1C(=O)NC(c2ccccc2)C1=O (centres undefined) [Ethotoin],-0.277,-0.178,-0.136,-0.484,-0.353,-0.513
CCOC(=O)/C=C(C)/C=C/C=C(C)/C=C/c1c(C)cc(OC)c(C)c1C [Etretinate],-0.297,0.358,0.197,-0.112,-0.399,-0.321
CC1(C)O[C@@H]2C[C@H]3[C@@H]4C[C@H](F)C5=CC(=O)C=C[C@]5(C)[C@H]4[C@@H](O)C[C@]3(C)[C@]2(C(=O)CO)O1 [Flunisolide],-0.32,-1.26,-0.035,-0.18,-0.256,-0.365
Cn1c(=O)c2[nH]cnc2n(C)c1=O [Aminophylline],-0.25,0.505,-0.204,0.324,-0.281,-0.178
CN(C)CCCN1c2ccccc2Sc2ccccc21 [Promazine hydrochloride],2.06,2.59,1.2,-0.208,1.35,1.31
CN(C)CCCN1c2ccccc2Sc2ccc(Cl)cc21 [Chlorpromazine hydrochloride],3.29,1.39,0.659,0.0307,2.35,1.67
O=C(O)c1cc(=O)c2c(OCC(O)COc3cccc4oc(C(=O)O)cc(=O)c34)cccc2o1 [Cromolyn disodium salt],-0.474,-0.0857,-0.438,-0.156,-0.425,-0.474
CC(=C(CCO)SSCC1CCCO1)N(C=O)Cc1cnc(C)nc1N (stereo in doubt) [Fursultiamine Hydrochloride],-0.412,-0.276,-0.00261,0.173,-0.513,-0.472
CC(=O)O[C@]1(C(C)=O)CC[C@H]2[C@@H]3C=C(C)C4=CC(=O)CC[C@@H]4[C@H]3CC[C@@]21C [Nomegestrol acetate],0.292,0.691,1.29,1.28,0.654,0.778
CC(COc1ccccc1)NC(C)C(O)c1ccc(O)cc1 (centres undefined) [Isoxsuprine hydrochloride],-0.187,0.869,-0.214,-0.465,-0.444,-0.378
OCCN(CCO)c1nc(N2CCCCC2)c2nc(N(CCO)CCO)nc(N3CCCCC3)c2n1 [Dipyridamole],0.808,0.577,-0.543,-0.536,-0.2,-0.39
CCn1cc(C(=O)O)c(=O)c2cc(F)c(N3CCNCC3)cc21 [Norfloxacin],-0.548,-0.705,-0.938,-1.18,-0.584,-0.612
CC(CN(C)C)C(C)(O)Cc1ccc(Cl)cc1 (centres undefined) [Clobutinol hydrochloride],-0.559,0.835,-0.328,-0.426,-0.624,-0.205
COc1ccc(C(=O)NCc2cccnc2)cc1C(=O)NCc1cccnc1 [Picotamide monohydrate],-0.303,-0.286,-0.472,-0.0549,-0.457,-0.612
c1ccc(CC2=NCCN2)cc1 [Tolazoline hydrochloride],-0.404,0.69,-0.609,-0.502,-0.487,-0.331
C#C[C@]1(O)CC[C@H]2[C@@H]3CCc4cc(OC)ccc4[C@H]3CC[C@@]21C [Ethynylestradiol 3-methyl ether],-0.376,0.717,-0.391,0.0701,-0.42,-0.16
O=S(=O)(O)CCS [Mesna],-0.366,0.0893,-0.163,0.141,-0.454,-0.55
CN1CCN(C2=Nc3cc(Cl)ccc3Nc3ccccc32)CC1 [Clozapine],1.19,2.46,0.629,-0.114,0.781,1.4
CC(CN(C)C)CN1c2ccccc2CCc2ccccc21 (centres undefined) [Trimipramine maleate salt],2.39,1.13,1.92,0.599,2.57,1.53
Nc1ccc(S(=O)(=O)Nc2ccccn2)cc1 [Sulfapyridine],-0.468,-0.131,-0.33,-0.348,-0.499,-0.602
N=C(N)NC(=N)NCCc1ccccc1 [Phenformin hydrochloride],-0.459,0.0471,-0.366,1.16,-0.42,-0.335
CN1CCN(CCCN2c3ccccc3Sc3ccc(Cl)cc32)CC1 [Prochlorperazine dimaleate],2.82,1.36,0.00438,-0.198,1.66,1.98
O=C(NCCNCC(O)COc1ccc(O)cc1)N1CCOCC1 (centres undefined) [Xamoterol hemifumarate],-0.337,-0.849,-0.403,-0.263,-0.407,-0.533
O=C(O)Cc1sc(-c2ccccc2)nc1-c1ccc(Cl)cc1 [Fentiazac],-0.661,-1.44,-0.809,-0.504,-0.591,-0.756
